# Results published in PubChem BioAssay (Tox21).
# A number with no mark means an inactive call. Inconclusive results are not listed. Entries that show only a call come without a potency. Calls of active or inactive are those of the source. Unless noted, the call rests on the fitted dose curve; in most records, active means well fitted curve in the direction sought with a large enough effect in the repeat runs; inconclusive means weak or mixed curves; inactive means no such curve, though single readings can be large; an effect the other way counts as inactive or inconclusive.
# Tests used:
# [1] = qHTS assay to identify small molecule agonists of the estrogen receptor alpha (ER-alpha) signaling pathway in the presence of an antagonist - cell viability counter screen (AID 1259386);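 further: series mostly up to about 92 µM; cells exposed to compounds for 22 h at 37 °C before the viability read; nearly all actives have a fitted effect of over 30% in size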
# Summary of the method: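 Using estrogen-depleted VM7Luc4E2 cells, the 15-concentration compound series was applied together with 10.0nM ICI-182,780 and incubated 22hr at 37C/5% CO2. Cell viability was then scored by CellTiter-Fluor.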
# [2] = qHTS assay to identify small molecule antagonists of the progesterone receptor (PR) signaling pathway - cell viability counter screen (AID 1346798); further: series mostly up to about 92 µM; nearly all actives have a fitted effect of over 50% in size
# Summary of the method: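 In the same plates used for the beta-lactamase readout, cell viability of compound- and R5020-treated PR-UAS-bla HEK293T cells (16 hr, 37C) was assessed by CellTiter-Glo luminescence.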
# [3] = qHTS assay to identify small molecule agonists of the progesterone receptor (PR) signaling pathway - cell viability counter screen (AID 1346799; calls by dose curve; further: nearly all actives have a fitted effect of over 45% in size)
# Summary of the method: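 Multiplexed viability read: CellTiter-Glo luminescence, 30 min RT, following LiveBLAzer FRET measurement on PR-UAS-bla HEK293T cells exposed to compounds 16 hr.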
# [4] = qHTS assay to identify small molecule antagonists of the TGF-beta/Smad signaling pathway - cell viability counter screen (AID 1346824); further: nearly all actives have a fitted effect of over 50% in size
# Summary of the method: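 SBE-bla HEK 293T cells, incubated overnight, then compound plus 0.25 ng/mL TGF-beta1 (stock added) for 5 hr at 37 C. Viability was read in the same wells by CellTiter-Glo luminescence after 30 min at room temperature.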
# [5] = qHTS assay to identify small molecule agonists of the TGF-beta/Smad signaling pathway - cell viability counter screen (AID 1346829); further: top concentration of the series differs between compounds; nearly all actives have a fitted effect of over 45% in size
# Summary of the method: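 SBE-bla HEK 293T cells plated overnight, compound exposure 5 hr at 37 C. Viability read in the same wells by CellTiter-Glo luminescence after 30 min at room temperature, following the beta-lactamase read.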
# [6] = qHTS assay to identify small molecule agonists of the TGF-beta/Smad signaling pathway (AID 1346859; active means well fitted activation curve with a large enough effect in the signal ratio in the repeat runs, not every such curve was filed as active; the % refers to the signal ratio; further: series mostly up to about 77 µM)
# Summary of the method: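 Screening used HEK 293T SBE-bla cells at 4,000/well. Test agents: 5 hr, 37 C. Detection: FRET substrate, 2 hr RT, then excitation 405 nm with emissions at 460 and 530 nm.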
# [7] = molecular target: Thyrotropin-releasing hormone receptor (Homo sapiens) (UniProt P34981); experiment: qHTS assay to identify small molecule antagonists of the thyrotropin-releasing hormone receptor (TRHR) signaling pathway (AID 1346877; active means well fitted inhibition curve with a large enough effect in the repeat runs, not every such curve was filed as active; further: series mostly up to about 51 µM)
# Summary of the method: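 Calcium signal in dye-loaded TRHR/HEK293 cells; compounds added 5 min before TRH (1 nM final); fluorescence monitored 3 min at 1 s steps.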
# [8] = molecular target: Thyrotropin-releasing hormone receptor (Homo sapiens) (UniProt P34981); experiment: qHTS assay to identify small molecule agonists of the thyrotropin-releasing hormone receptor (TRHR) signaling pathway (AID 1346891; calls by dose curve; further: series mostly up to about 58 µM)
# Summary of the method: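 Readout was intracellular calcium fluorescence in TRHR-Hek293 cells. Cells were incubated 18 h, dye-loaded 2 h at 37 °C, and treated with compound in agonist mode.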
# [9] = Human pregnane X receptor (PXR) small molecule agonists, qHTS cell viability counter screen (AID 1346977); further: nearly all actives have a fitted effect of over 50% in size
# Summary of the method: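 In each well, the PXR reporter HepG2 line was checked for viability: CellTiter-Fluor reagent added 23hr post-dosing, fluorescence read after 1hr incubation at 37C.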
# [10] = Caspase-3/7 induction in HepG2 cells by small molecules, qHTS assay (AID 1346978); further: nearly all actives have a fitted effect of over 15% in size
# Summary of the method: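 Wild-type HepG2 cells, 2,000/well, settled 5 hr at 37 C and 5% CO2, then compound-treated for 17 hr; caspase-3/7 activity read by luminescent Caspase-Glo 3/7 after 30 min at room temperature.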
# [11] = Caspase-3/7 induction in CHO-K1 cells by small molecules, qHTS cell viability counter screen (AID 1346979); further: nearly all actives have a fitted effect of over 35% in size
# Summary of the method: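 Following a 5hr settling period, CHO-K1 cells at 1,500 per well received DMSO-dissolved compounds. Cell viability was quantified 16hr later by CellTiter-Fluor fluorescence, measured after 1hr with reagent at 37C.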
# [12] = Caspase-3/7 induction in CHO-K1 cells by small molecules, qHTS assay (AID 1346980); further: nearly all actives have a fitted effect of over 15% in size
# Summary of the method: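 Wild-type CHO-K1 cells exposed to compounds for 17hr at 37 C, 5% CO2. Caspase-3/7 activity then measured by Caspase-Glo 3/7 luminescence after 30min at room temperature.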
# [13] = Caspase-3/7 induction in HepG2 cells by small molecules, qHTS cell viability counter screen (AID 1346981); further: series mostly up to about 92 µM; nearly all actives have a fitted effect of over 30% in size
# Summary of the method: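 After a 5-hr attachment period at 37 C and 5% CO2, wild-type HepG2 cells received compounds in DMSO. Sixteen hours later CellTiter-Fluor was dispensed and the fluorescent signal quantified after a further hour.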
# [14] = molecular target: Nuclear receptor subfamily 1 group I member 2 (Homo sapiens) (UniProt O75469); experiment: Human pregnane X receptor (PXR) small molecule agonists, qHTS assay (AID 1346982); further: nearly all actives have a fitted effect of over 35% in size
# Summary of the method: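 Tox21 qHTS; PXR-Luc HepG2; compounds pinned from DMSO; 24 hr, 37 C; ONE-Glo luciferase detection, 30 min room temperature.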
# [15] = molecular target: Cytochrome P450 2D6 (Homo sapiens) (UniProt P10635); experiment: Cytochrome P450 Family 2 Subfamily D Member 6 (CYP2D6) small molecule antagonists: luciferase reporter qHTS assay (AID 1671196); further: nearly all actives have a fitted effect of over 50% in size; further: potency means the concentration at half of the fitted maximal effect; on activity change, negative = inhibition: series mostly up to about 120 µM
# Summary of the method: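 Room-temperature luminescent CYP2D6 activity assay: compound preincubated 10 min with enzyme–substrate mix, NADPH-initiated reaction 1 h, detection reagent 20 min before reading.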
# [16] = molecular target: Progesterone receptor (Homo sapiens) (UniProt P06401); experiment: qHTS assay to identify small molecule antagonists of the progesterone receptor (PR) signaling pathway (AID 1346795; active means well fitted inhibition curve with a large enough effect in the signal ratio in the repeat runs, not every such curve was filed as active; the % refers to the signal ratio; further: potency means the concentration at half of the fitted maximal effect)
# Summary of the method: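 Stimulus R5020 at 1 nM final; cells HEK293T PR-UAS-bla; medium with 2% charcoal-stripped FBS; compound exposure 16 hr at 37C, 5% CO2; detection by FRET beta-lactamase substrate, 2 hr, room temperature.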
# [17] = molecular target: Nuclear receptor subfamily 1 group I member 2 (Rattus norvegicus) (UniProt Q9R1A7); experiment: Rat pregnane X receptor (rPXR) activation by small molecules, qHTS assay (AID 1346983); conditions: rPXR luciferase reporter cells, One-Glo luminescence, 24 h; max activation: hits give high values; further: nearly all actives have a fitted effect of over 20% in size
# Summary of the method: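 Cell-based rPXR activation assay: rPXR cells, 2,000 per well, rested 5hr at 37 C, then exposed to compounds in DMSO for 24 hr at 37 C. Luciferase activity read by One-Glo luminescence after 30 min at room temperature.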
# [18] = molecular target: Nuclear receptor subfamily 1 group I member 2 (Homo sapiens) (UniProt O75469); experiment: CYP3A4 induction through human pregnane X receptor (PXR) by small molecules, qHTS assay (AID 1346984); further: nearly all actives have a fitted effect of over 40% in size
# Summary of the method: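 Cells (DPX-2; HepG2 with PXR element plus CYP3A4-promoter luciferase) settled 5hr, then were treated 24hr at 37C. A 3hr, 3uM-final Luciferin-IPA step preceded luminescence measurement with One-Glo.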
# [19] = molecular target: Nuclear receptor subfamily 1 group I member 2 (Homo sapiens) (UniProt O75469); experiment: Human pregnane X receptor (PXR) activation by small molecules, qHTS assay (AID 1346985); further: nearly all actives have a fitted effect of over 40% in size
# Summary of the method: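 DPX-2 cells (HepG2 co-transfected with a PXR response element and a CYP3A4-promoter luciferase construct) were seeded at 2,000 per well, rested 5 hr at 37C, then exposed to DMSO-dissolved compounds for 24 hr. Activation was read as luciferase luminescence.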
# Sequence of Thyrotropin-releasing hormone receptor (Homo sapiens) (P34981 whole entry, looked up): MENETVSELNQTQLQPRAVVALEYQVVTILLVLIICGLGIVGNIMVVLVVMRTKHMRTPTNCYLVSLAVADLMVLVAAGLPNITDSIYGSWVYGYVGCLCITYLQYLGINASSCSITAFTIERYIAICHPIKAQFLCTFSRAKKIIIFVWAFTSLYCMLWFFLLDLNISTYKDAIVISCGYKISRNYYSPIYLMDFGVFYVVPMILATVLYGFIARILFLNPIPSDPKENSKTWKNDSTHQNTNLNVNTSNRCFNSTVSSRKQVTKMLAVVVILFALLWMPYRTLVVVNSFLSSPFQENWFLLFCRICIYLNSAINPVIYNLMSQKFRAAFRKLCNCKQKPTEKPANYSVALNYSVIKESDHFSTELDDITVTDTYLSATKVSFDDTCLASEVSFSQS
# Sequence of Nuclear receptor subfamily 1 group I member 2 (Rattus norvegicus) (Q9R1A7 whole entry, looked up): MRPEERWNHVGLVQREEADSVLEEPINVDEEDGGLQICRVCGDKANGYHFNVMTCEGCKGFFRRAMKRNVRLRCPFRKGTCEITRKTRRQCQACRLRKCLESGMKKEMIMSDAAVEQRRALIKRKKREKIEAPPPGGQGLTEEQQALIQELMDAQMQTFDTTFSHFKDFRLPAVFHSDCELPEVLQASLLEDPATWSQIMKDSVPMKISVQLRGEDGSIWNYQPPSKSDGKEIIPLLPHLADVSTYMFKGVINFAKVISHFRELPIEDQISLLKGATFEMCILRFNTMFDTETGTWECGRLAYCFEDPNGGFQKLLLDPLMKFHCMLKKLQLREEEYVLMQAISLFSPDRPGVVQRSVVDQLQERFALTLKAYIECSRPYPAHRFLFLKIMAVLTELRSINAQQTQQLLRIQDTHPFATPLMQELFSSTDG
# Sequence of Nuclear receptor subfamily 1 group I member 2 (Homo sapiens) (O75469 whole entry, looked up): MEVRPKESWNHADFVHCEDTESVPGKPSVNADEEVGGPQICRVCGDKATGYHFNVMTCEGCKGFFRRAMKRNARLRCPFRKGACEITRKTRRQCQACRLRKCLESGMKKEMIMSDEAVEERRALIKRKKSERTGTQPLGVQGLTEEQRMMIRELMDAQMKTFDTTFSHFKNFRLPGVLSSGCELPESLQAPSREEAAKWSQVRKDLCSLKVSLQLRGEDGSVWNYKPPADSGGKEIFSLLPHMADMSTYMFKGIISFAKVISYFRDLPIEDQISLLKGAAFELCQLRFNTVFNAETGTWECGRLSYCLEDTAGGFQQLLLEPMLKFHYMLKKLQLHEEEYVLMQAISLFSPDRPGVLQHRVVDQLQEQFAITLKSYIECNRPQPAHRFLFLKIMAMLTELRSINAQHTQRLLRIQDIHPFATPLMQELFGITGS
# Sequence of Cytochrome P450 2D6 (Homo sapiens) (P10635 whole entry, looked up): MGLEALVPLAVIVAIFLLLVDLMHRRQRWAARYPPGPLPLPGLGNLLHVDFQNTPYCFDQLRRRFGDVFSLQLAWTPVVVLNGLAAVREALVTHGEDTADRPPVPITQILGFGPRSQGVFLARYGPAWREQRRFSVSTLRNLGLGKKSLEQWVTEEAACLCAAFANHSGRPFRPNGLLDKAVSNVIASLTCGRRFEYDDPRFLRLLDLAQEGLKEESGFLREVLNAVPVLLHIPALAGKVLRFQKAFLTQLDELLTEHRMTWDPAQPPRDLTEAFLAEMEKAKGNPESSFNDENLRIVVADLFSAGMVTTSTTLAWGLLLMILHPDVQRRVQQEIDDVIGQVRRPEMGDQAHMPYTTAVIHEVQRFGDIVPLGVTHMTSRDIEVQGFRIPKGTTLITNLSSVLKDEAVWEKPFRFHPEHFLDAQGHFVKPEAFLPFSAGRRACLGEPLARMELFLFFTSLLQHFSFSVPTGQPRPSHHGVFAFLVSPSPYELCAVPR
# Sequence of Progesterone receptor (Homo sapiens) (P06401 whole entry, looked up): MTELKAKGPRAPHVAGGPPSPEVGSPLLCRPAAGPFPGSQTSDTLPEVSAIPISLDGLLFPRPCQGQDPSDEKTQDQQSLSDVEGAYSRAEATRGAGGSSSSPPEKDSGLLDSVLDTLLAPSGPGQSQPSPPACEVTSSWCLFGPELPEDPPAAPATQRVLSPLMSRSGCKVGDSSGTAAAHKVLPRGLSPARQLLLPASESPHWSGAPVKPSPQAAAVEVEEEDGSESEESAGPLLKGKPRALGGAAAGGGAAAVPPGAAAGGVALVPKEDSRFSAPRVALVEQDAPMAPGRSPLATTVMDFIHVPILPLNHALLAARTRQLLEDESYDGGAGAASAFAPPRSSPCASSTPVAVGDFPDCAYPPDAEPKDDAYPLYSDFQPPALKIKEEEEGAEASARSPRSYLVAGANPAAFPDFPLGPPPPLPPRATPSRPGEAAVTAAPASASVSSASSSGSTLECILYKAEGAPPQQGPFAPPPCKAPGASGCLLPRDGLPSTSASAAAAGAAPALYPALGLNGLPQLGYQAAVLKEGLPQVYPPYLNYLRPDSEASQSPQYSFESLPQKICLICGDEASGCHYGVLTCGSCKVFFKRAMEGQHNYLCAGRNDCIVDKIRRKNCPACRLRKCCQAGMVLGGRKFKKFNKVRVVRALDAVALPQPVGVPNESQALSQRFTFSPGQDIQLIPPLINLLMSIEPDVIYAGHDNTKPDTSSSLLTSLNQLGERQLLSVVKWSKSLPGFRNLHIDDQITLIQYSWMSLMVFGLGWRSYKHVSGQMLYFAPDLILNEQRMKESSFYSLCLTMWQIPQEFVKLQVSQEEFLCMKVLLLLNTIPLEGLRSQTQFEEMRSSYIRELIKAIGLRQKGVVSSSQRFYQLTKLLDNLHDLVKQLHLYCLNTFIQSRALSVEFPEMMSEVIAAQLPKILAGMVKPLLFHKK
structure (smiles),measurement,setting,value
CN(C)CCCNCCCN,Potency,[1],inactive
same,Potency,[2],inactive
same,Potency,[3],inactive
same,Potency,[4],inactive
same,Potency,[5],inactive
same,outcome,[6],inactive
same,outcome,[7],inactive
same,Potency,[8],inactive
same,Potency,[9],inactive
same,outcome,[10],inactive
same,Potency,[11],inactive
same,Potency,[12],inactive
same,Potency,[13],inactive
same,Potency,[14],inactive
same,Potency,[15],70.7 µM (active)
O=C(O)[C@@H]1[C@H]2C[C@H]3c4[nH]c5ccccc5c4CCN3C[C@@H]2CC[C@@H]1O,Potency,[1],inactive
same,Potency,[16],inactive
same,Potency,[2],inactive
same,Potency,[4],inactive
same,Potency,[5],inactive
same,outcome,[6],inactive
same,outcome,[7],inactive
same,Potency,[8],inactive
same,Potency,[9],inactive
same,outcome,[10],inactive
same,Potency,[12],inactive
same,Potency,[13],inactive
same,Potency,[14],inactive
same,max activation,[17],-0.311%
same,Potency,[18],inactive
same,Potency,[19],inactive
same,Potency,[15],1.55 µM (active)
O=C(O)c1cn(C2CC2)c2cc(Cl)c(F)cc2c1=O,Potency,[1],inactive
same,Potency,[16],inactive
same,Potency,[2],inactive
same,Potency,[3],inactive
same,Potency,[4],inactive
same,Potency,[5],inactive
same,outcome,[7],inactive
same,Potency,[9],inactive
same,Potency,[11],inactive
same,Potency,[12],inactive
same,Potency,[13],inactive
same,Potency,[15],inactive
CN1CCC(=C2c3ccccc3C=Cc3ccccc32)CC1,Potency,[1],inactive
same,Potency,[16],inactive
same,Potency,[3],inactive
same,Potency,[4],inactive
same,Potency,[5],inactive
same,outcome,[6],inactive
same,Potency,[12],inactive
same,Potency,[13],inactive
same,Potency,[15],2.45 µM (active)
CCN(CC)CCNC(C(=O)OCCC(C)C)c1ccccc1 (centres undefined),Potency,[1],inactive
same,Potency,[16],inactive
same,Potency,[2],inactive
same,Potency,[4],inactive
same,Potency,[5],inactive
same,outcome,[6],inactive
same,outcome,[7],inactive
same,Potency,[8],inactive
same,outcome,[10],inactive
same,Potency,[11],inactive
same,Potency,[12],inactive
same,Potency,[13],inactive
same,max activation,[17],-0.588%
same,Potency,[15],1.74 µM (active)
CC(C(=O)O)c1ccc(-c2ccccc2)c(F)c1 (centres undefined),Potency,[1],inactive
same,Potency,[4],inactive
same,Potency,[5],inactive
same,Potency,[9],inactive
same,outcome,[10],inactive
same,Potency,[11],inactive
same,Potency,[12],inactive
same,Potency,[13],inactive
same,max activation,[17],-4.66%
same,Potency,[18],inactive
same,Potency,[19],inactive
CCCCCOC(=O)c1ccc(O)cc1,Potency,[16],27.6 µM (active)
same,Potency,[4],inactive
same,Potency,[5],inactive
same,outcome,[6],inactive
same,Potency,[9],inactive
same,Potency,[12],inactive
same,Potency,[13],inactive
same,Potency,[15],71.8 µM (active)
O=S(=O)(O)c1ccc(O)c2ncccc12,Potency,[1],inactive
same,Potency,[3],inactive
same,Potency,[4],inactive
same,Potency,[5],inactive
same,outcome,[6],inactive
same,Potency,[9],inactive
same,outcome,[10],inactive
same,Potency,[12],inactive
same,Potency,[14],inactive
O=C(C(=O)c1ccc(Br)cc1)c1ccc(Br)cc1,"activity change, negative = cytotoxicity",[1],0.0353% [at 19 µM]
same,"activity change, negative = cytotoxicity",[3],14.5% [at 19 µM]
same,"viability change, negative = cytotoxic",[4],7.81% [at 15.8 µM]
same,"activity change, negative = cytotoxicity",[5],0.5% [at 15.8 µM]
same,activation,[6],2.2% [at 15.8 µM]
same,"activity, negative = inhibition",[7],-2.27% [at 10.5 µM]
same,activation,[8],0.083% [at 11.8 µM]
same,"activity change, negative = cytotoxicity",[9],-1.5% [at 19 µM]
same,caspase activation,[10],-0.0549% [at 19 µM]
same,"activity change, negative = cytotoxicity",[11],1.57% [at 19 µM]
same,caspase-3/7 activation,[12],0.394% [at 19 µM]
same,"activity change, negative = cytotoxicity",[13],2.21% [at 19 µM]
same,activation,[14],1.54% [at 19 µM]
same,"activity change, negative = inhibition",[15],1.74% [at 23.6 µM]
